Compound activity: PubChem, National Center for Advancing Translational Sciences (NCATS)
A selection: hits, their analogues and other compounds. The true share with any hit is near 4.5%.
HTT-AS promoter: activates huntingtin-antisense promoter activity. HEK293 HTT-AS promoter firefly luciferase reporter, 24 h; response scale: percent change from vehicle, -100% = no light. Potency, µM (titrated, usually from 57.5 µM), for inactives: top-dose activity change, positive = activation, usual class: activators. actives 0.24% (n = 48,000). AID 1508624; also: potency is read from the fitted curve at half-maximal effect; nearly all actives have a fitted effect of over 55% in size
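Firefly luciferase readout (Dual-Glo, 10 min RT) after 24 h, 37 °C compound exposure (final up to 57.5 uM) of HEK293 reporter cells cultured 24 h beforehand; PTC124 at 50 uM final as control inhibitor; activity scaled vehicle 0%, zero RLU -100%.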
OvCa metastasis: ovarian cancer metastasis inhibition, 3D TME model; SKOV3ip1-GFP adhesion/invasion on 3D omental model, fluorescence; Potency, µM (doses to about 45.8 µM), for the others: at the top dose activity change, negative = inhibition, hits mostly inhibitors; actives 0.1% (n = 46,000); AID 1963576;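 also: potency is read from the fitted curve at half-maximal effect; plate controls were DMSO wells for no effect and tomatine positive control wells for full effect; nearly all actives have a fitted effect of over 65% in size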
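qHTS, 4-pt dose (0.36-46 umol/L); SKOV3ip1-GFP, 1,200 cells/well, no FBS; primary omental fibroblast/mesothelial co-culture 48 h pre-grown; 2 h RT + 16 h 37 C; PBS wash, 4% PFA; GFP count 488/509 nm.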
HTT promoter inh: inhibits huntingtin promoter activity; Potency, µM (highest dose often 57.5 µM), inactives show at the top dose activity change, negative = inhibition, usual class: inhibitors; HEK293 HTT promoter firefly luciferase reporter, 24 h; actives 0.93% (n = 48,000); also: potency is read from the fitted curve at half-maximal effect; nearly all actives have a fitted effect of over 50% in size
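HEK293 luciferase promoter-reporter cells (2,500/well) plated 24 h, then compounds added at up to 57.5 uM final for 24 h at 37 °C. Firefly luminescence by Dual-Glo, normalized to vehicle (0%) and zero RLU (-100%).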
DRV1 agonist: GPR32 (DRV1) agonism, beta-arrestin recruitment. CHO-K1 GPR32 beta-arrestin PathHunter luminescence, 90 min; zero percent set by DMSO-only wells. activation, % at 76.9 µM. actives 2.5% (n = 48,000);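 active = activation of at least 60% and not above a set upper limit, about 1 call in 100 departs from these limits; inconclusive = activation of 40% to 60%, or above that upper limit; inactive = activation under 40%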; also: 0% is about no effect
Target sequence (O75388 whole entry, looked up): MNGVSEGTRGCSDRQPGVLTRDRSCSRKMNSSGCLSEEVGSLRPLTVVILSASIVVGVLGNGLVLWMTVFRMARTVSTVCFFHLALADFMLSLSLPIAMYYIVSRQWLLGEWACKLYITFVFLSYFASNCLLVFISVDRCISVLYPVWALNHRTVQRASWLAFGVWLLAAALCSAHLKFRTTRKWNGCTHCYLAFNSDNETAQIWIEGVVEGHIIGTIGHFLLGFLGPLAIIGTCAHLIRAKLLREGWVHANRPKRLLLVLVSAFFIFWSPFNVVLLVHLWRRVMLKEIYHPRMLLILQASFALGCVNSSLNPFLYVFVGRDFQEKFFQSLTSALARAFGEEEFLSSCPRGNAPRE
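PathHunter beta-arrestin recruitment in CHO-K1 cells stably expressing ProLink-tagged GPR32. Cells were exposed to compound for 90 min at 37 C, then chemiluminescence was read after 1 h detection at ambient temperature; DMSO served as basal control.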
NTMT1 inhibitor: blocks human N-terminal methyltransferase 1 activity; Potency, µM (doses to about 114 µM), inactives show top-dose activity change, negative = inhibition, usual class: inhibitors; Q9BV86; actives 2.5% (n = 59,000); AID 1645870; NTMT1 MTase-Glo SAH luminescence, purified enzyme;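 also: potency is read from the fitted curve at half-maximal effect; plate controls were DMSO vehicle for no effect and no enzyme for full effect; nearly all actives have a fitted effect of over 65% in size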
Target sequence (Q9BV86 whole entry, looked up): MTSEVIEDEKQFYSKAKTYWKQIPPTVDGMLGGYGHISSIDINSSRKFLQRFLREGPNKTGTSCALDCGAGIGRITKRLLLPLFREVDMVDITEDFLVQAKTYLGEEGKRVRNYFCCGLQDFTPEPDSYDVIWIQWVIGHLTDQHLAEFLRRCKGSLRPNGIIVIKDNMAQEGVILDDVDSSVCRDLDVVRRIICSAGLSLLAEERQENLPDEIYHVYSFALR
* = called active by the depositor; i = inactive; ? = inconclusive; / = not tested or not shown; ! = not confirmed by another sample; [ ] = dose if it differs, or a comment. Unless noted, calls follow the shape of the dose curve; as a rule, active = well fitted curve in the direction sought with a large enough effect; inconclusive = small, poorly fitted or top-dose-only effect, or another doubt; inactive = no such curve, though single readings can be large; an effect the other way counts as inactive or inconclusive.

SMILES	HTT-AS promoter	OvCa metastasis	HTT promoter inh	DRV1 agonist	NTMT1 inhibitor
CNC(=O)C1CCN(c2nc(-c3ccc(Br)cc3)cs2)CC1	/	/	/	/	-20.4%
O=c1[nH]c(CCl)nc2sc3c(c12)CCCC3	/	/	/	/	6.5%[57.5 µM]
COc1ccc(NC(=O)Nc2sc3nc4n(c(=O)c3c2C)CCC(C)CC4)cc1OC (stereo not given)	/	2.8%	/	20.8	/
CCOc1ccc(CCNc2ncnc3onc(C)c23)cc1OCC	-53.0%	6.5%	?	63.5*	8.8%
CC(C)(C)CC(C)(C)c1ccc(OCCOCC[N+](C)(C)Cc2ccccc2)cc1	-41.5%	/	?	?	?
CCOC(=O)c1c(NC(=O)c2cc(Cl)ccc2Cl)sc2c1CCCC2	-6.2%	-18.8%	-10.3%	-3.6	6.4%
Cc1cccc(Cn2nnc3c(=O)[nH]c(C4CCCN(C(=O)c5ccc(C(C)(C)C)cc5)C4)nc32)c1 (stereo not given)	-32.6%	?	?	-13.1	0.2%
O=c1c(O)c(-c2cc(O)c(O)c(O)c2)oc2cc(O)cc(O)c12	-1.7%	3.5%	1.9%	3.4	28.2µM*!
COC(=O)c1c(NC(=O)COc2c(C)cccc2C)sc2c1CCCC2	-29.9%	-2.8%	?	5.9	1.1%
CCOC(=O)c1c(Nc2ccc(O)cc2)nnc(-c2ccccc2)c1-c1ccccc1	-18.9%	-9.0%	-17.5%	65.9*	-1.7%
CCOc1ccccc1NC(=O)c1c(NC(=O)COc2ccccc2)sc2c1CCCC2	-6.2%	10.5%	-7.9%	105.2*	-0.9%
CC(C)c1onc(-c2c(Cl)cccc2Cl)c1COc1ccc(C=Cc2cccc(C(=O)O)c2)c(Cl)c1	?	25.7%	23.0%	/	17.1µM*
O=Cc1ccc(O)c(O)c1O	-2.0%	/	-8.2%	-6.6	17.8µM*
CC(=O)c1cccc(NC(=O)CN2C=NS(=O)(=O)c3ccc(C)cc32)c1	-6.9%	i	8.6%	-4.6	3.7%
Cc1nc2ccccc2n1CCc1nc2c3ccccc3nc(SCC(=O)Nc3ccc(Br)cc3F)n2n1	0.2%	11.5%	0.0%	-18.3	-5.5%
Cc1cccc(NC(=O)c2c(NC(=O)c3ccccc3)sc3c2CCC3)c1	18.2%	6.8%	27.4%	9.3	1.5%
O=C(Nc1ccc(Cl)c(Cl)c1)C1CC1	-5.4%	/	-0.2%	82.6*	-28.7%[57.5 µM]
CCOC(=O)c1ccccc1NC(=O)N1CCCn2nc(C)cc21	-19.3%	1.1%	-19.8%	-20.0	?
COc1ccc(-c2cc(C(=O)Nc3ccn(Cc4ccc(C)cc4)n3)no2)cc1OC	/	-3.0%	/	77.7*	/
Cc1cccc(NC(=O)CSc2nc3ccc(NC(=O)CCc4ccccc4)cc3s2)c1	-23.4%	?	-19.5%	29.9	14.2%
CCc1ccc(CNC(=O)c2ccc(-c3nc(CS(=O)(=O)c4ccccc4)c(C)o3)cc2)cc1	/	-13.8%	/	84.3*	/
O=c1onc2n1-c1cc(Br)ccc1OC2	/	/	/	64.5*	/
COc1cccc(CN2CCc3nc(N4CCN(C)CC4)ncc3C2)c1	-14.2%	-9.4%	-15.2%	-12.5	8.6%
S=C(Nc1ccccn1)c1ccccn1	/	/	/	/	8.91µM*
COc1ccc(NS(=O)(=O)c2ccc3[nH]c4c(c3c2)CCCCC4)cc1	-6.0%	4.6%	?	73.6*	?
SMILES	HTT-AS promoter	OvCa metastasis	HTT promoter inh	DRV1 agonist	NTMT1 inhibitor
Cc1cc(OCC(O)CN2CCN(c3cccc(Cl)c3)CC2)ccc1Cl (stereo not given)	0.6%	i	-10.5%	69.8*	-7.7%
Cc1nn(C(C)C(=O)N2CCN(c3ccc(Cl)cc3)CC2)c(=O)c2cc3occc3n12 (stereo not given)	-55.7%	i	25.1µM*	8.0	5.5%
O=C(Nc1ccc2nc(SCCOc3ccccc3)sc2c1)c1cccs1	-18.3%	0.2%	?	-2.8	6.9%
CCOC(=O)c1cnn(-c2ccc(C(=O)Nc3cc(OC)c(OC)c(OC)c3)cc2)c1N	-16.7%	-0.1%	-19.1%	-2.6	89.1µM*
COc1ccc(/C=C/C(=O)Nc2ccc3nc4c(c(Nc5ccc(OC)c(OC)c5)c3c2)CCCC4)cc1	-94.2%	5.01µM*	?	-3.1	-3.1%
CN1CCN(Cc2ccc(-c3cnc4[nH]cc(-c5ccc6[nH]ccc6c5)c4c3)cc2)CC1	/	/	/	/	20µM*
O=C(O)CN1C(=O)N/C(=C\c2cccn2-c2ccc(P(=O)(O)O)cc2)C1=O	/	/	/	/	-3.2%
CCOC(=O)c1cnc2c(ccc3ccccc32)c1Nc1ccccc1OC	-10.4%[11.5 µM]	i	?	85.0*	9.5%
Cc1cc2n(n1)CCC(=O)N2Cc1ccc(C(=O)Nc2cccc(C(F)(F)F)c2)cc1	-28.7%	4.5%	-14.9%	27.8	-18.6%
CCOc1ccc(NC(=O)C2CC(=O)NC(=Nc3ccc(Cl)c(Cl)c3)S2)cc1 (stereo not given)	-21.2%	-6.5%	-12.2%	-25.2	-3.6%
Cc1ccc(NS(=O)(=O)c2ccc3c(c2)C2C=CCC2C(c2ccc(C(=O)O)cc2)N3)cc1C (stereo not given)	/	/	/	/	25.1µM*
COc1ccc(CNC(=O)Cn2c(=O)nc(-c3ccccc3F)c3cc(Cl)ccc32)cc1	-3.1%	11.2µM*	-27.9%	-0.4	-2.8%
COc1ccc(/C=C/C(=O)Nc2ccc(Cl)c(Cl)c2)cc1	24.3%	-14.6%	-19.3%	67.6*	-7.5%
Cc1ccsc1CN(C(=O)c1oc2cc(Br)ccc2c1C)C1CCS(=O)(=O)C1 (stereo not given)	-46.7%	-23.6%	?	-30.5	5.6%
Cc1cc(N2CCCCC2)nc2ccc(NC(=O)c3ccc(F)cc3)cc12	-24.2%	-9.3%	-20.4%	105.4*	0.7%
Cc1ccc(CN(C(=O)COc2ccc(C(C)C)cc2)C2CCS(=O)(=O)C2)o1 (stereo not given)	-16.5%	3.4%	?	61.2*	-22.9%
CN(C)C(=O)Nc1ccc(Cl)c(Cl)c1	-1.1%	/	4.5%	6.3	13.6%[57.5 µM]
Cn1c(=O)n(C)c2cc(N3CCCCC3)c(NC(=O)c3c(F)cccc3F)cc21	/	-27.4%	/	118.1*	/
CCCc1ccc(OCC(=O)Nc2sc3c(c2C(=O)OC)CCCCC3)cc1	-11.2%	i	-5.6%	-15.0	89.1µM*
CCc1cccc(NC(=O)Cn2cc(C(=O)c3ccncc3)c(=O)c3cc(C)c(C)cc32)c1	-28.2%	-0.1%	-26.4%	-17.8	18.4%
CCOC(=O)CSc1nc2ccc(NC(=O)COc3ccccc3C)cc2s1	-2.7%	i	6.2%	75.2*	6.9%
Cc1cc(C)nc(NCc2ccc(O)c3ncccc23)c1	/	/	/	/	-4.0%
CCc1ccc(CN2CCc3nc(N4CCN(CC)CC4)ncc3C2)cc1	-18.8%	0.2%	-24.2%	-28.8	2.9%
COc1ccc(-c2nc(SCC(=O)NCc3ccccc3Cl)n[nH]2)cc1	-46.2%	i	?	-6.8	0.4%
Cc1cccc(NC(=O)c2c(NC(=O)c3ccccc3)sc3c2CCCC3)c1	-10.8%	i	-1.1%	-3.1	44.7µM*
